Here are results for 40 compounds from PubChem BioAssay (Tox21).

Results filed as inconclusive are left out. Entries that show only a call come without a potency. A number with no mark means an inactive call. Calls of active or inactive are those of the source. Calls follow the shape of the dose curve; as a rule, active = well fitted inhibition curve with a large enough effect in the repeat runs; inconclusive = weak or mixed curves, or effect the other way; inactive = no such curve, though single readings can be large or run the other way.

The target in the assay is Nuclear receptor subfamily 1 group I member 3 (Homo sapiens) (UniProt Q14994). The assay is described as follows: qHTS assay to identify small molecule antagonists of the constitutive androstane receptor (CAR) signaling pathway (AID 1224838).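 Also: HepG2 cells stably expressing hCAR with CYP2B6 luciferase reporter stimulated by CITCO; nearly all actives have a fitted effect of over 40% in size.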 Particulars: HepG2-CYP2B6-hCAR luciferase, CITCO-stimulated, 24 h; series mostly up to 92.4 µM. From the text: U.S. Tox21 Program National Center for Advancing Translational Sciences [NCATS] NIH Chemical Genomics Center [NCGC] U.S. Environmental Protection Agency [EPA] National Institutes of Environmental Health Sciences [NIEHS] National Toxicology Program [NTP] U.S. Food and Drug Administration [FDA] Tox21 Assay Overview: The constitutive androstane receptor (CAR) is a nuclear receptor which regulates multiple drug metabolizing enzymes (DMEs) and transporters. Activating CAR will generally increase the transcription and subsequent translation of CYP2B6 and CYP3A4. These two DMEs represent about 50% of the drug metabolizing potential in the body. When CAR is deactivated, the metabolizing potential in the body will decrease, subsequently increasing the toxicity in the body or lowering the therapeutic potential of a pro-drug. Recently, there have also been studies performed indicating CARs role in energy metabolism and cancer therapy. Therefore, inhibiting CARs activity could have a potential effect on diabetes and cancer. Identifying environmental toxins and compounds which modulate CAR, through the use of the Tox21 10K compound collection, will be an important step in determining the toxicity and potential therapeutic effects these factors will have on the human body.
Nuclear receptor subfamily 1 group I member 3 (Homo sapiens), sequence (Q14994 whole entry, looked up): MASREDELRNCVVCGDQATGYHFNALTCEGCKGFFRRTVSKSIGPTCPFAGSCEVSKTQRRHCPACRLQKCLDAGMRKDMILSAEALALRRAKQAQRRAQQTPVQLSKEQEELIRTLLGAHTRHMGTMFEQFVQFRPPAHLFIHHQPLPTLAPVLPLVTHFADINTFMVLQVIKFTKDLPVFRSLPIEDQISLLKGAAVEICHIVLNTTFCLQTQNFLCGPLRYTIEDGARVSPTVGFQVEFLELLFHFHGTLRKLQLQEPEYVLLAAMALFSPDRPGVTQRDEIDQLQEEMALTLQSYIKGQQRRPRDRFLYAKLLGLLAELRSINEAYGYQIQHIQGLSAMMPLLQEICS
Tox21 Assay Protocol Summary: A double-stable (hCAR and CYP2B6-2.2kb) transfected cell line, derived from human hepatoma (HepG2) cells, was utilized for the duration of the quantitative high-throughput screens. The HepG2-CYP2B6-hCAR cells suspended in DMEM culture medium supplemented with 10% FBS, 5 ug/mL blasticidin, 0.5 mg/mL geneticin, 100 U/mL penicillin and 100 ug/mL streptomycin were dispensed at 2500 cells/4 uL/well in 1536-well white solid bottom plates using a Multidrop Combi. After the assay plates were incubated at 37 C/5% CO2 for 4 hrs, 23 nL of compounds at 15 concentrations (from 5-48 columns) or positive control (from 1 to 4 columns) were transferred to the assay plates using a Pintool station. One uL of CITCO, was added using a Flying Reagent Dispenser to generate a final concentration of 50 nM CITCO inside each well. After a 24 hr incubation period at 37 C/5% CO2, four uL of ONE-Glo reagent was added into the assay plates using a Flying Reagent Dispenser. After a 30 min incubation period at room temperature, the luminescence intensity in the assay plates was measured using a ViewLux plate reader.
Background: qHTS replaces the single test concentration by a dilution series.
As for `O=C1[C@H]2CCCC[C@H]2C(=O)N1CCCCN1CCN(c2nsc3ccccc23)CC1`, the Potency result was “inactive”.
`OCCN1CCN(CCCN2c3ccccc3C=Cc3ccccc32)CC1`: the Potency result was “inactive”.
Still for that read-out and setting: next, `CCC(C)(C)CC`: “inactive”.
The same measure, in the same setting: next, `CC(CC=O)c1ccccc1` (stereo not given): “inactive”; `CC(C)OC(=O)C(C)N(C(=O)c1ccccc1)c1ccc(F)c(Cl)c1` (stereo not given): “inactive”.
Regarding `CC(=O)c1cccc([N+](=O)[O-])c1`, the Potency entry was “inactive”.
The same measure, in the same setting: as for `CC(C)=CCC/C(C)=C/CC/C(C)=C/CO`, the entry is “inactive”; as for `CC(C)(O)c1ccc(CNC(=O)c2cccnc2Oc2ccc(F)cc2)cc1`, “inactive”.
On the same count and under the same terms, as for `C[C@H](CCC(=O)O)[C@H]1CC[C@H]2[C@@H]3CC[C@@H]4C[C@H](O)CC[C@]4(C)[C@H]3C[C@H](O)[C@]12C`, the entry is “inactive”.
Still for that read-out and setting: next, `COS(=O)(=O)C(F)(F)F`: “inactive”.
Turning to `CCCCc1ncc(/C=C(\Cc2cccs2)C(=O)O)n1Cc1ccc(C(=O)O)cc1`, the Potency entry was “inactive”.
Regarding `CN(C)CCN(Cc1ccsc1)c1ccccn1`, the Potency entry is “inactive”.
On the same count and under the same terms, next, `CCCCCCCN`: “inactive”; `CCCCC/C=C\C/C=C\CCCCCCCC(=O)NC(C)c1ccccc1` (stereo not given): “inactive”.
Still for that read-out and setting: as for `COc1ccc(C)cc1[N+](=O)[O-]`, the entry is “inactive”.
On to `Cc1ccc(N=Nc2c(O)c(C(=O)O)cc3ccccc23)c(S(=O)(=O)O)c1`, for which the Potency entry is “inactive”.
The same measure, in the same setting: as for `Cc1ncc(CO)c(C=O)c1O`, the entry is “inactive”; as for `O=C(O)C(S)C(S)C(=O)O` (stereo not given), “inactive”.
As for `CCCCCCCCCCCCCCCCOS(=O)(=O)O`, the Potency entry is “inactive”.
On the same count and under the same terms, next, `NCCCN1CCOCC1`: “inactive”; `CCCCc1nc2cccnc2n1Cc1ccc(-c2ccccc2-c2nnn[nH]2)cc1`: “inactive”.
The same measure, in the same setting: as for `O=C(Nc1ccccc1)c1ccccc1O`, the entry is “inactive”; as for `COc1ccc(C(=O)c2ccc(OC)cc2O)c(O)c1`, “inactive”.
With `CCCCCCCC/C=C\CCCCCCCC(=O)OCC`, the Potency entry was “inactive”.
For the compound `C=C1C(=C/C=C2\CCC[C@]3(C)[C@@H]([C@H](C)/C=C/[C@@H](O)C4CC4)CC[C@@H]23)C[C@@H](O)C[C@@H]1O`, the Potency entry is “inactive”.
The same measure, in the same setting: as for `O=C(NCCO[N+](=O)[O-])c1cccnc1`, the entry is “inactive”; as for `O=C(O)C1(C(=O)Nc2ccc(Cl)cc2Cl)CC1`, “inactive”; as for `CCCCCCCCCCCCN1CCCCCC1=O`, “inactive”.
As for `O=C(O)C1(C(=O)O)CCC1.[NH2-].[NH2-].[Pt+2]`, the Potency result is “inactive”.
For `Cc1oc(-c2ccccc2)nc1CCOc1cccc2c1ccn2CCC(=O)O`, the Potency result was “inactive”.
As to `CCCCC(=O)OCC(=O)[C@H]1[C@H](C)C[C@H]2[C@@H]3C[C@H](F)C4=CC(=O)C=C[C@]4(C)[C@@]3(F)[C@@H](O)C[C@@]21C`, the Potency entry was “inactive”.
As to `CN(C)c1ccc(/C=C/c2ccc([N+](=O)[O-])cc2)cc1`, the activity, negative = inhibition was 47.3% [at 8.39 µM].
Consider `Nc1ccc([N+](=O)[O-])c(C(F)(F)F)c1`, for which the Potency entry is “inactive”.
Regarding `CCCNCC(O)COc1ccccc1C(=O)CCc1ccccc1` (stereo not given), the Potency entry was “inactive”.
Take `CCC(C)O` (stereo not given): the Potency result is “inactive”.
The same measure, in the same setting: next, `CCCCCCCCCCO[C@@H]1O[C@H](CO)[C@@H](O)[C@H](O)[C@H]1O`: “inactive”.
Still for that read-out and setting: next, `C=C1[C@H]2CC[C@@H]3[C@H]2C(C)(C)CCC[C@]13C`: “inactive”; `CCC(CC)Nc1ccc(C)c(C)c1`: “inactive”; `CCCCCCCCCCCc1ccccc1`: “inactive”.
For the compound `COC(=O)C1=C(C)NC(COC(N)=O)=C(C(=O)OC(C)C)C1c1cccc(Cl)c1Cl` (stereo not given), the Potency entry is “inactive”.
